Data as given in the supplement of paper PMC6279402.
Where a name gives a salt, the structure may show the parent alone. ± gives the standard deviation of the averaged measurements.

System: A549
Test: relative viability (normalised to negative control = 1, bortezomib = 0) (fraction); higher = less cytotoxic
Conditions: inflammatory serum-free RHB-A with cytokines + LPS, 5 d + 24 h CellTiter-Blue
[1] = compound 30 nM, GSK126 pretreatment: 5 uM GSK126
[2] = compound 30 nM, GSK126 pretreatment: none (vehicle)
[3] = compound 300 nM, GSK126 pretreatment: 5 uM GSK126
[4] = compound 300 nM, GSK126 pretreatment: none (vehicle)

SMILES	relative viability [1]	relative viability [2]	relative viability [3]	relative viability [4]
Clc1ccc(C(c2ccccc2Cl)C(Cl)Cl)cc1 (configuration not stated)	0.827 ± 0.1	0.804 ± 0.093	0.832 ± 0.16	0.983 ± 0.12
Nc1nc(F)nc2c1ncn2[C@@H]1O[C@H](COP(=O)(O)O)[C@@H](O)[C@@H]1O [Fludarabine; Fludarabine phosphate]	0.858 ± 0.071	0.879 ± 0.098	0.891 ± 0.089	0.842 ± 0.055
COc1ncc(-c2ccc3nccc(-c4ccnnc4)c3c2)cc1NS(=O)(=O)c1ccc(F)cc1F	0.0446 ± 0.01	0.0459 ± 0.0045	0.00279 ± 0.0028	0.00434 ± 0.0032
Cc1ccc(NC(=O)c2cccc(N(C)C)c2)cc1NC(=O)c1ccc(O)cc1	0.965 ± 0.086	1.02 ± 0.11	1.19 ± 0.13	1.15 ± 0.042
O=c1c(O)c(-c2ccc(O)c(O)c2)oc2cc(O)cc(O)c12 [QUERCETIN; Quercetin(Sophoretin); Quercetin dihydrate]	0.89 ± 0.032	0.911 ± 0.052	0.961 ± 0.11	0.945 ± 0.058
Fc1cc(-c2cccc3ncc(-c4cnn(C5CCNCC5)c4)nc23)cc(F)c1CN1CCOCC1	0.927 ± 0.076	0.889 ± 0.13	1.11 ± 0.12	1.05 ± 0.15
Cc1cn(-c2cc(NC(=O)c3ccc(C)c(Nc4nccc(-c5cccnc5)n4)c3)cc(C(F)(F)F)c2)cn1 [Nilotinib]	1.02 ± 0.13	0.993 ± 0.089	1.14 ± 0.17	1.07 ± 0.069
Cc1nc(NC(=O)N2CCC[C@H]2C(N)=O)sc1-c1csc(C(C)(C)C)n1	0.809 ± 0.045	0.869 ± 0.085	0.704 ± 0.044	0.784 ± 0.059
COc1cc(Nc2c(C#N)cnc3cc(OCCCN4CCN(C)CC4)c(OC)cc23)c(Cl)cc1Cl [Bosutinib(SKI-606)]	0.984 ± 0.052	0.991 ± 0.061	0.65 ± 0.061	0.7617 ± 0.007
CO[C@H]1C(=O)[C@]2(C)[C@@H](OC)C[C@H]3OC[C@@]3(OC(C)=O)[C@H]2[C@H](OC(=O)c2ccccc2)[C@]2(O)C[C@H](OC(=O)[C@H](O)[C@@H](NC(=O)OC(C)(C)C)c3ccccc3)C(C)=C1C2(C)C [Cabazitaxel]	0.487 ± 0.065	0.349 ± 0.054	0.541 ± 0.061	0.421 ± 0.077
CNC(=O)c1cc(Oc2ccc(NC(=O)Nc3ccc(Cl)c(C(F)(F)F)c3)cc2)ccn1 [Sorafenib tosylate; Sorafenib; Sorafenib Tosylate]	1.12 ± 0.089	1.04 ± 0.039	1.12 ± 0.18	1.1 ± 0.1
Clc1ccc(C2(c3ccc(-c4cn[nH]c4)cc3)CCNCC2)cc1	0.706 ± 0.086	0.77 ± 0.055	0.734 ± 0.044	0.854 ± 0.012
O=C(O)c1ccc2c(c1)nc(Nc1cccc(Cl)c1)c1ccncc12	0.707 ± 0.14	0.761 ± 0.04	0.728 ± 0.11	0.839 ± 0.12
